Rows were chosen to be rich in hits. Some 22% of all compounds tested hit in one or more screens of this group.
Measles CPE: protection of cells from measles virus | Measles virus-infected cells, CPE protection, absorbance | protection (pct of control), % at 4 µM | 140,000 compounds, 1.5% hits; in the data active = protection mostly above about 24%, no sharp cut-off; inactive = mostly below about 26%
CYP2C9 act: CYP2C9 (human) activation; recombinant CYP2C9, luciferin-H conversion, luminescence; hits give high values; factor 1 = untreated enzyme, 0 = blocked; activation factor at 5 µM; P11712; 96,000 compounds, 1.4% hits; AID 1024;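 active = activation factor of 2 or more for CYP2C9 at a 5 µM dose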;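 note: 0 = sulfaphenazole-blocked wells and 1 = vehicle-only wells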
CYP2C9 inhib: human CYP2C9 inhibition | P11712 | CYP2C9 Supersomes, luciferin-H conversion, luminescence | AID 777 | inhibition, % at 5 µM | 96,000 compounds, 20% hits;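 active = blocking of liver enzyme CYP2C9 beyond about 50% at 5 µM, limit read from the data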
CYP2C19 act: cytochrome P450 2C19 (human) activation. P33261. recombinant CYP2C19, luciferin-H EGE luminescence; hits give high values; 0 = fully inhibited enzyme, 1 = untreated enzyme. activation factor at 5 µM. 96,000 tested, under 10 active;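 active = activation factor of at least 2 at 5 µM in the primary screen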;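 note: 0 = wells with 2.5 mM tranylcypromine and 1 = vehicle-only wells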
Target sequence (P33261 whole entry, looked up): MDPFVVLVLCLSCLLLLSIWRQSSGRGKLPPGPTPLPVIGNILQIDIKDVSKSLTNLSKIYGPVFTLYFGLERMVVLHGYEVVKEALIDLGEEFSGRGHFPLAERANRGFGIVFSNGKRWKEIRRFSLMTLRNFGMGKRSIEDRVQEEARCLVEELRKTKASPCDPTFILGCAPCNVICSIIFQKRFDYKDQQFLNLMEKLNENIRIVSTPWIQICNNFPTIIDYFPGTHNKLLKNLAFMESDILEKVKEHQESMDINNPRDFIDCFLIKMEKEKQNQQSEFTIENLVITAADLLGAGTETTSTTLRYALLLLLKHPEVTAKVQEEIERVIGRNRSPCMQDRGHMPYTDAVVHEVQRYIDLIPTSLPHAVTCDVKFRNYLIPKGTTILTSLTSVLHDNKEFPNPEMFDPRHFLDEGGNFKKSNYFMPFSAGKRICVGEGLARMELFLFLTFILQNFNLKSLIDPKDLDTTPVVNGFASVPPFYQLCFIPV
CYP2C19 inhib: blocks human cytochrome P450 2C19; CYP2C19 Supersomes, luciferin-H EGE luminescence, 30 min; 96,000 compounds, 21% hits; inhibition, % at 5 µM; P33261;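 active = CYP2C19 inhibition above a set limit at 5 µM in the primary screen, cut at about 50% in these data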;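 note: plate controls were negative control wells for no effect and 2.5 mM tranylcypromine positive control for full effect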
The depositor's hits bear a star; . = no result shown.

SMILES | Measles CPE | CYP2C9 act | CYP2C9 inhib | CYP2C19 act | CYP2C19 inhib
COC(=O)c1c(-c2ccc(Br)cc2)noc1N | 2 | 0.5 | 50 | 0.2 | 78*
O=C(CNc1cc(S(=O)(=O)N2CCCC2)ccc1OCC(F)(F)F)Nc1cccc(C(F)(F)F)c1 | 23 | . | . | . | .
O=C(C1CC1)N1CCc2cc(Br)cc(S(=O)(=O)NCC3COc4ccccc4O3)c21 (stereo not drawn) | 4 | 0.4 | 59* | 0.1 | 91*
O=C1CC(c2cccc(Br)c2)c2cc3c(cc2N1)CCC3 (stereo not drawn) | 25 | 0.5 | 55* | 0.7 | 29
Cc1ccccc1N(C(=O)Cc1c[nH]c2ccccc12)C(C(=O)NC1CCCCC1)c1ccco1 (stereo not drawn) | 9 | . | . | . | .
CSc1ccc2[nH]c(=O)cc(C)c2c1 | 5 | 0.9 | 12 | 0.9 | 7
CCOc1ccccc1C1CC(=O)Nc2cc3c(cc21)OCO3 (stereo not drawn) | 4 | 0.3 | 66* | 0 | 98*
CCCc1cc2c(cc1NC(=O)c1ccccc1C)OCO2 | 23 | 0.7 | 28 | 0 | 95*
Cc1ccccc1CN1CCN(CC(=O)NCc2ccccc2)C1=O | 4 | 0.7 | 30 | 0.9 | 12
c1ccc(OCCSc2nnnn2C2CCCCC2)cc1 | . | 0.2 | 82* | 0.3 | 68*
COc1ccc(/C=C/C(=O)Nc2ccc(OC)nc2)cc1 | 2 | . | . | . | .
c1cc(-c2nnc(-c3ccncc3)o2)ccn1 | . | 0.9 | 12 | 0.3 | 66*
CC(C)c1ccc(N(C(=O)c2csnn2)C(C(=O)NC(C)(C)C)c2ccncc2)cc1 (stereo not drawn) | 3 | 0.8 | 23 | 0.4 | 60*
COC(=O)C(Cc1cnc(Cl)s1)(C(=O)OC)c1ccc([N+](=O)[O-])cc1[N+](=O)[O-] | 27 | 0.3 | 67* | 0.2 | 79*
CC1CCN(C(=O)c2ccc(CSc3nc4ccncc4n3Cc3ccc(F)cc3)cc2)CC1 | 5 | . | . | . | .
CC(C)Sc1nc(N2CCCC2)c2c(c1C#N)CC(C)(C)OC2 | 11 | 0.1 | 87* | 0.4 | 61*
O=C(CN1c2cccc3cccc(c23)S1(=O)=O)Nc1cccc(S(=O)(=O)N2CCOCC2)c1 | 4 | . | . | . | .
S=C(c1cn(CCOc2ccccc2)c2ccccc12)N1CCCC1 | 15 | 0.5 | 48 | 0.7 | 25
CCOC(=O)c1ccc(NC(=O)CNC(=O)C2CCCCC2)cc1 | 15 | 0.5 | 54* | 0.7 | 27
O=C1CSC(=S)N1c1cccnc1 | 21 | 1.2 | -18 | 1.2 | -21
COc1ccc(NC(=O)CNCCC2=CCCCC2)cc1 | 24 | 1.2 | -17 | 0.7 | 29
N#Cc1c2n(c3c(=O)n(Cc4ccccc4)cnc13)CCCC2 | 5 | 0.2 | 82* | 0 | 98*
O=C(NNc1nc2ccc(Cl)cc2s1)c1cc(-c2cccs2)nc2ccccc12 | 8 | . | . | . | .
CCN(CC)c1ccc(NC(=O)CCCCCN2C(=O)c3ccccc3C2=O)cc1 | 24 | 0.2 | 76* | 0.8 | 19
O=C(NCCCn1ccnc1)c1cc2nc(-c3ccc(Br)cc3)cc(C(F)(F)F)n2n1 | 5 | . | . | . | .
SMILES | Measles CPE | CYP2C9 act | CYP2C9 inhib | CYP2C19 act | CYP2C19 inhib
CCOc1ccc(NC(=O)N(C2CCCCC2)C(C)c2ccncc2)cc1 (stereo not drawn) | 10 | 0.3 | 68* | 0.4 | 63*
CC1(C)Cc2c(sc3c2C2=NCCN2C=N3)CS1 | 22 | 1 | -3 | 1.2 | -16
O=C(Cn1c(C(F)(F)F)nc2ccccc21)c1ccc(F)cc1 | 8 | 0.7 | 31 | 0.5 | 47
Cn1c(COc2ccccc2)nnc1SCc1cc(=O)[nH]c2ccccc12 | 28 | 0.2 | 77* | 0.3 | 72*
Cc1ccc(CN(CC(=O)N/N=C/c2ccco2)S(=O)(=O)c2ccc(C)cc2)cc1 | 11 | 0.1 | 90* | 0 | 100*
CC1(C)Cc2c(sc3nc(-c4ccccc4)oc(=O)c23)CO1 | 16 | . | . | . | .
O=C(CCN1C(=O)COc2ccccc21)NCCCN1CCc2ccccc2C1 | 6 | 0.9 | 10 | 0.9 | 8
CCn1c(SCC(=O)Nc2cc(C)on2)nnc1-c1cccs1 | 1 | 0.7 | 31 | 0.2 | 83*
CSc1ccc(-c2nnn(Cc3ccc(C)cc3)n2)cc1 | 3 | 0.8 | 20 | 0.4 | 62*
CC(C)c1[nH]c(=O)c(C#N)c2c1COC(C)(C)C2 | 5 | 1.1 | -6 | 0.8 | 17
O=C(COc1ccc2c(C(F)(F)F)cc(=O)oc2c1)NCc1cccs1 | 8 | . | . | . | .
Cn1c(SCC(=O)NC(=O)NCc2ccco2)nnc1C(F)(F)F | 9 | 0.9 | 12 | 0.9 | 15
CN(C)c1nc(Nc2ccc(Cl)cc2)nc(OCC#N)n1 | 4 | 1 | 4 | 1.1 | -7
CC(C)c1ccc(C(=O)N(c2ccccn2)C(C)c2ccco2)cc1 (stereo not drawn) | 23 | 0.5 | 49 | 0.7 | 32
Cc1ccc(C(CCN(Cc2ccccc2)C(=O)c2ccco2)c2ccco2)cc1 (stereo not drawn) | 7 | . | . | . | .
Cc1ccc2ccc(C(Nc3ccccn3)c3ccccc3)c(O)c2n1 (stereo not drawn) | 18 | 0.1 | 94* | 0.3 | 75*
O=C(c1ccccc1CCc1ccccc1)N1CCOCC1 | 23 | 1.1 | -11 | 0.6 | 40
O=C1CCc2cc(S(=O)(=O)N3CCC(C(=O)NC4CCCCCCC4)CC3)ccc2N1 | 8 | 0.4 | 57* | 0.8 | 21
O=S(=O)(Nc1ccc(-c2nnc(SCc3ccc(Cl)cc3)o2)cc1)c1ccccc1 | 26 | . | . | . | .
CC1CCC2C(C1)c1sc(=O)[nH]c1SC2(C)C (stereo not drawn) | 13 | 0.9 | 6 | 1 | 4
CCCCCCOC(=O)/C=C/c1c(C)[nH]c(=O)[nH]c1=O | 9 | 0.9 | 10 | 0.8 | 18
Cc1cc(C(=O)OCC(=O)N2CCOCC2)c2ccccc2n1 | 3 | 2* | -98 | 0.9 | 12
O=C(c1cnc(-c2ccccc2)s1)c1ccc(Cl)cc1Cl | 4 | 0.7 | 32 | 0.4 | 57*
CCOC(=O)N1CCN(CC(=O)Nc2ccc(Oc3ccccc3)cc2)CC1 | 5 | 0.8 | 21 | 0.8 | 17
O=C(CSc1nnc(-c2ccncc2)n1Cc1ccco1)OC1CCCCC1 | 6 | 0.1 | 92* | 0 | 98*
SMILES | Measles CPE | CYP2C9 act | CYP2C9 inhib | CYP2C19 act | CYP2C19 inhib
O=C1CN(c2nc3ccccc3n3cnnc23)CC(=O)N1CCc1ccccc1 | 15 | 0.4 | 62* | 0.6 | 44
O=C(NCCC1=CCCCC1)C1CCN(S(=O)(=O)c2cnc[nH]2)CC1 | 15 | 0 | 96* | 0.2 | 78*
C=CCSc1nnc(NC(=O)CSc2nc3ccccc3[nH]2)s1 | 21 | 0.1 | 87* | 0.4 | 62*
CC(NC(=O)c1ccco1)C(c1cccs1)N1CCN(c2ccccc2F)CC1 (stereo not drawn) | 17 | . | . | . | .
COc1ccc(C(=O)NCCSc2ccccc2)cc1 | 6 | . | . | . | .
CCOC(=O)N1CCN(C(=O)COc2ccc(Cl)cc2)CC1 | 6 | 1.1 | -13 | 0.6 | 38
Cc1ccc(OC(C)c2nnc(N)s2)cc1Cl (stereo not drawn) | 2 | 0.5 | 48 | 0.3 | 68*

Compound activity from PubChem BioAssay.
